KAT2A inh – blocks human GCN5L2 histone acetyltransferase; GCN5L2 HAT assay, ThioGlo1 CoA-SH fluorescence; Potency, µM (top dose mostly 58.9 µM), without a hit: at the highest dose activity change, negative = inhibition, most hits filed as inhibitors; 0.21% of 390,000 active; AID 504327
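Titration-based screen in which CoA formation is detected via maleimide probe ThioGlo1 (50uM) turning fluorescent on thiol reaction; substrates H3(1-25) 75uM and acetyl-CoA 70uM, GCN5L2 20nM, 20 min incubation at room temperature.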
VDR inh – inhibitors of human vitamin D receptor; P11473; VDR-SRC2-3 peptide fluorescence polarization, 2 h; Potency, µM, for inactives: max response, negative = inhibition, most hits filed as inhibitors; 0.93% of 400,000 active; AID 504847
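After 23 nl compound addition and a short centrifugation, plates sat for 2 hours at ambient temperature; polarization of fluorescence then indicated loss of VDR binding to peptide SRC2-3.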
TDP1 block – TDP1 (human) enzyme inhibition; Potency, µM (series often up to 130 µM), for the others: at the top dose activity change, negative = inhibition, usual class: inhibitors; AID 485290; recombinant TDP1, AlphaScreen DNA substrate cleavage; 0.28% of 350,000 active; further: nearly all actives have a fitted effect of over 40% in size
Target sequence (Q9NUW8 whole entry, looked up): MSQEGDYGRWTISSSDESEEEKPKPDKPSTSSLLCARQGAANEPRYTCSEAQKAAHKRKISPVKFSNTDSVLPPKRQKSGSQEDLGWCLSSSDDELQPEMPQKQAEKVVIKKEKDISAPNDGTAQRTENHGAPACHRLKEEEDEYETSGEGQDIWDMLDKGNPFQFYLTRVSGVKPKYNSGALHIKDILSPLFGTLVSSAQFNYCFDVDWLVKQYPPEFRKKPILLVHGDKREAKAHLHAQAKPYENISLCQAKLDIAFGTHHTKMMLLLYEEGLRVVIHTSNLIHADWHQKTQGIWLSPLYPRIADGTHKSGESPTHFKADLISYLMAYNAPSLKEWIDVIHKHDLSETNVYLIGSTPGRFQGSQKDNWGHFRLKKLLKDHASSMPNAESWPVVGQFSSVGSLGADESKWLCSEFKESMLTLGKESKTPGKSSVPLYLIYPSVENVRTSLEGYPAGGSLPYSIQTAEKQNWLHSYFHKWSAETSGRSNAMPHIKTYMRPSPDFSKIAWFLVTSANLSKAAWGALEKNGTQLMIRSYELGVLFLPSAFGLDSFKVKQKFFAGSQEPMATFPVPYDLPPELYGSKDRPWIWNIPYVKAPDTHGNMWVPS
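Compounds were preincubated with Tdp1 (1 nM final) for 15 min at room temperature before substrate (15 nM final) started a 5 min reaction; beads (10 ug/ml final) were then added for 10 min before AlphaScreen detection.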
PLK1 PBD inh – PLK1 (human) polo-box domain binding inhibition | P53350 | Plk1 PBD binding of FITC phosphopeptide, fluorescence polarization | Potency, µM, for the others: max response, negative = inhibition, actives largely listed as inhibitors | 2.8% of 360,000 active; further: series mostly up to about 57 µM; nearly all actives have a fitted effect of over 65% in size
TDP1 cell CPT – DT40-hTDP1 cell growth loss with CPT | 12% of 420,000 active | Potency, µM (top dose mostly 46.2 µM), inactives show top-dose activity change, negative = growth inhibition, usual class: inhibitors | chicken DT40 Tdp1-/-;hTDP1 cells + 20 nM CPT, ATP luminescence, 48 h; further: nearly all actives have a fitted effect of over 55% in size
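Chicken DT40 Tdp1-/- cells complemented with human TDP1, 400 cells/well, exposed to compounds plus 20 nM camptothecin for at least 48 h at 37 C; viability read as ATP content by CellTiter-Glo luminescence.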
TDP1 cell noCPT – qHTS for Inhibitors of human tyrosyl-DNA phosphodiesterase 1 (TDP1): qHTS in cells in absence of CPT. DT40 Tdp1-/- hTDP1 cells, no CPT, ATP luminescence, 48 h. Potency, µM (highest dose often 46.2 µM), without a hit: at the highest dose activity change, negative = growth inhibition, hits mostly inhibitors. 15% of 420,000 active. AID 686978, 2013; further: nearly all actives have a fitted effect of over 55% in size
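Chicken DT40 Tdp1-/- cells stably complemented with human TDP1 were seeded at 400 cells/well with DMSO in place of 20 nM camptothecin. After compound pinning, cells grew at least 48 hr at 37 °C; viability read by CellTiter-Glo luminescence.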
* = called active by the depositor; u = inconclusive; x = not tested or not shown; ! = a repeat was not active; [ ] = remark or other dose. Rows were chosen to be rich in hits. Some 18% of all compounds tested hit in one or more screens of this group. The call rests on the fitted dose curve; in most records, active means well fitted curve in the direction sought with a large enough effect; inconclusive means small, poorly fitted or top-dose-only effect, or another doubt; inactive means no such curve, though single readings can be large; an effect the other way counts as inactive or inconclusive. On the % scale 0 is the no-effect control and ±100 the full control effect; potency means the concentration at half of the fitted maximal effect.

SMILES	KAT2A inh	VDR inh	TDP1 block	PLK1 PBD inh	TDP1 cell CPT	TDP1 cell noCPT
COc1ccc(OC)c(S(=O)(=O)NCc2ccccc2)c1	-4%	-18%	0%	-9%	-22%	7%
Cc1ccc(S(=O)(=O)N(Cc2ccccc2)C(C)C)cc1	-14%	16%	x	8%	18µM*	18µM*
Cc1cccc(N2CCN(C(=O)c3ccc(CNc4c(N5CCC(C)CC5)c(=O)c4=O)cc3)CC2C)c1 (configuration not stated)	-4%	0%	11%	1%	21µM*	u
COc1ccc(N2C(=O)C(Cl)=C(Nc3ccccc3O)C2=O)cc1	-2%	-28%	9%	12µM*	u	u
COc1cc(OC)cc(-c2nnc3n2N=C(c2cc(OC)ccc2OC)CS3)c1	x	x	15%	x	x	x
CCOc1ccccc1CNC(=O)CCC(=O)N1Cc2ccccc2Oc2ncccc21	-28%	3%	2%	-15%	0%	u
CCOc1ccc(CCNC(=O)Cn2nnc(-c3ccc(OC)c(OC)c3)n2)cc1OCC	-4%	7%	3%	x	u	u
CC(=O)c1c(C)[nH]c(C(=O)CN2CCN(S(=O)(=O)c3ccc(C(C)C)cc3)CC2)c1C	2%	9%	0%	-3%	15µM*	10µM*
Cc1cc(/C=N/NC(N)=S)c(C)n1-c1ccc(Cl)c(Cl)c1	2%	-20%	8%	-11%	2.6µM*	3.7µM*
COCCCNC(=O)c1ccc(Cn2c(=O)c3ccccc3n(CC(=O)Nc3ccc(C)cc3C)c2=O)cc1	-2%	-2%	1%	x	-4%	-2%
COCCn1c(SC(C)C(=O)Nc2ccc(N3CCOCC3)cc2)nnc1-c1ccncc1 (configuration not stated)	2%	-1%	x	-2%	7%	8%
COc1cccc(OC)c1C(=O)Nc1ccc(S(=O)(=O)Nc2nccc(C)n2)cc1	-7%	-18%	1%	x	1%	17%
Cc1ccc(C(=O)NNc2c3ccccc3nc3ccccc23)cc1	-13%	2%	x	-4%	13µM*	10µM*
COc1cc(-c2nn3c(-c4cccnc4)nnc3s2)cc(OC)c1OC	-10%	1%	4%	-7%	u	u
CCOC(=O)[C@]12CCC=C1N(CCC1=CCCCC1)C(=O)[C@H](CC(=O)N1CCN(C(=O)C3CC3)CC1)C2	x	x	x	-8%	-29%	-20%
Cc1ccc(CSc2nnc(SCC(=O)N/N=C/c3c[nH]c4ccccc34)s2)cc1	-13%	-2%	6.3µM*	-27%	u	u
CCN1C(=O)c2ccccc2S(=O)(=O)c2ccc(C(=O)NCCCN(CC(C)C)CC(C)C)cc21	6%	-7%	x	-1%	5%	-15%
COc1ccc(NC(=O)CN2C(=O)CSc3ccc(S(=O)(=O)N(C)C)cc32)cc1OC	0%	4%	0%	x	-14%	-17%
COc1ccc(OCC(=O)Nc2c(C(=O)N3CCN(C)CC3)oc3ccccc23)cc1	-15%	-30%	3%	30µM*	-23%	-14%
CSc1ccc(CN(C)C(C)C(=O)NCC2CCCCC2)cc1 (configuration not stated)	-2%	-18%	6%	-3%	u	u
Cc1ccc2sc(-c3ccc(NC(=O)c4cc(-n5cnnc5)ccc4Cl)cc3)nc2c1	-10%	33%	7%	2%	13µM*	9.2µM*
C=C(C(C)=O)C(O)c1ccccc1 (configuration not stated)	x	-3%	-3%	x	x	x
Cc1ccc(NC(=O)c2cc(-c3ccccc3)nn2-c2ccccc2)cc1	-9%	7%	1%	-1%	u	21µM*
O=C(NCCc1nnc2ccc(NCc3ccc(F)cc3)nn12)c1ccccc1	-7%	-17%	2%	-5%	-12%	-19%
Cc1ccc(S(=O)(=O)NC(=O)C2(C)CCN2C(=O)Cc2ccc(-c3ccccc3)cc2)nc1 (configuration not stated)	x	x	x	-2%	5%	3%
SMILES	KAT2A inh	VDR inh	TDP1 block	PLK1 PBD inh	TDP1 cell CPT	TDP1 cell noCPT
Cc1noc(C)c1COC(=O)C(c1ccccc1)c1ccccc1	-13%	-9%	-13%	-2%	10%	-23%
OC(CNCc1ccncc1)c1ccccc1 (configuration not stated)	17%	-19%	x	27µM*	-24%	-8%
O=S(=O)(Nc1ncnc2sc3c(c12)CCC3)c1ccc2ccccc2c1	u	19%	5%	34µM*	-12%	-20%
CCOC(=O)C1=C[C@@H](C(C)(C)C)N(S(=O)(=O)c2ccc(C)cc2)[C@H]1c1ccc(Cl)c(Cl)c1	x	x	x	3%	16µM*	23µM*
CCC(=O)N1CCc2cc(Br)cc(S(=O)(=O)N3CCCC(C(=O)Nc4cccc(Cl)c4C)C3)c21 (configuration not stated)	-2%	u	-2%	x	15µM*	12µM*
C/C(=N\NC(=O)C(C)Sc1ccccc1)C(C)(C)C (configuration not stated)	-9%	-12%	0%	-3%	-6%	-1%
Cc1ccc(S(=O)(=O)/N=C(\N)Nc2nc(C)c3ccc(C)cc3n2)cc1	-19%	-2%	5%	-5%	21µM*	u
CCOc1ccccc1NC(=O)c1nc(SC(C)C)ncc1Cl	-4%	-8%	2%	x	u	18µM*
NC1=NC[C@H](Cc2ccc(O)cc2)N1CCc1cccc2ccccc12	1%	-9%	1%	0%	18µM*	15µM*
CCOC(=O)C1CCC(CN(Cc2ccc(OC)cc2)S(=O)(=O)c2ccc(F)c(C(=O)Nc3cc(Cl)ccc3OC)c2)CC1 (configuration not stated)	-5%	2%	8%	x	-11%	-17%
COC(=O)c1c(NC(=O)c2ccc(C(=O)c3ccccc3)cc2)sc2c1CC(C)(C)NC2(C)C	x	x	x	-5%	-14%	u
CCOC(=O)c1c(NC(=O)COc2ccccc2)sc2c1CC(C)(C)NC2(C)C	-7%	-18%	5%	-10%	u	16µM*

Screens deposited in PubChem BioAssay by National Center for Advancing Translational Sciences (NCATS).
